The whole screen tested about 310,000 compounds, of which about 14,000 (4.5%) showed an effect of 50% or more. The effect is printed as a negative number. For the sample, strong results were picked, then their nearest neighbours and some compounds at random.
These molecules were tested against human ether-à-go-go-related gene (hERG) potassium channel (human, UniProt Q12809) (assay: primary screen, population patch clamp on CHO cells stably expressing hERG; higher = less effect of the substance).
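Note: peak tail current of the secondary pulse compared with the same well before compound.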

human ether-à-go-go-related gene (hERG) potassium channel, sequence (Q12809 whole entry, looked up): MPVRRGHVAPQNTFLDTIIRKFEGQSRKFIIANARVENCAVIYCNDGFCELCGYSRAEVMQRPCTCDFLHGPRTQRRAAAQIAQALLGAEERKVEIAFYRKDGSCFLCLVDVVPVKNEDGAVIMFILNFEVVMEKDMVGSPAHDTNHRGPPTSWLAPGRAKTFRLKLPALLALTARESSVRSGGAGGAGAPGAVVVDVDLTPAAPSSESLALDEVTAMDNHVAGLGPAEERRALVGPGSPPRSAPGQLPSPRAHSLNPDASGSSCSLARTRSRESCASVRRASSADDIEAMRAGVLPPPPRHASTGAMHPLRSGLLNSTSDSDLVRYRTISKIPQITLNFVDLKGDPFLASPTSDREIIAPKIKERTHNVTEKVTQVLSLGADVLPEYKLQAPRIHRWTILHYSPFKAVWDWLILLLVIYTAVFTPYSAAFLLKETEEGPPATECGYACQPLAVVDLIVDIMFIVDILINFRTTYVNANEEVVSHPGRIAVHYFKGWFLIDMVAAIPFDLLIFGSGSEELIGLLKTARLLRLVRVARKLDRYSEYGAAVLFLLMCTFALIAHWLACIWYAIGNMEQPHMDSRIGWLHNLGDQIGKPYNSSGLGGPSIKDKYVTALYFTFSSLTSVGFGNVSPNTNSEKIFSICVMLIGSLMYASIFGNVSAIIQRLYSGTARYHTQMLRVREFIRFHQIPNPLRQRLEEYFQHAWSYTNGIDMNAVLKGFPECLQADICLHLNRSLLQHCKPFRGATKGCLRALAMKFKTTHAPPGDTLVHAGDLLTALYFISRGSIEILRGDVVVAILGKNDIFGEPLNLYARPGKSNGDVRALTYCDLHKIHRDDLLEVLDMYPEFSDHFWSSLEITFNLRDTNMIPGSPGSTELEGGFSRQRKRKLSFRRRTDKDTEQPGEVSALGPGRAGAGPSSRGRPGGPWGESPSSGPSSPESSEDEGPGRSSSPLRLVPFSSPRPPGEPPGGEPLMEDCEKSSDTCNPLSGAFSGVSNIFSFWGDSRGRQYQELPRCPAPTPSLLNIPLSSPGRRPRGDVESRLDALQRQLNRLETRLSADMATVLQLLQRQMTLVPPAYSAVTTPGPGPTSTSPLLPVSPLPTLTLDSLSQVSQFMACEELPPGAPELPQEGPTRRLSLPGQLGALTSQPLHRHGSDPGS

| SMILES | hERG current change (%, negative = inhibition) at 10uM [%] |
| --- | --- |
| C/C(=N\NC(=O)Cn1nc(C)cc1C)c1ccc([N+](=O)[O-])cc1 | -17.6 |
| O=C(Nc1cccnc1Cl)c1ccc(S(=O)(=O)N2CCCCCC2)cc1 | -8.39 |
| CCOc1ccc(C(=O)N[C@H](C(=O)Nc2ccccc2OC)C(C)C)cc1 | -28.7 |
| CCOC(=O)N1CCN(C(=O)/C(=C/c2ccc(F)cc2)NC(=O)c2ccccc2)CC1 | -48.5 |
| Cc1ccc(NC(=O)/C=C/C(=O)O)c([N+](=O)[O-])c1 | -67 |
| CN(C)c1ccc(/C=C(\NC(=O)c2ccccc2)C(=O)NCCN2CCOCC2)cc1 | -19.9 |
| CCC/C(O)=C1\C(=O)CC(c2ccccc2)CC1=NCCc1c(C)[nH]c2ccccc12 (stereo not shown) | -39.3 |
| O=C(CN1CCN(Cc2ccccc2Cl)CC1)N/N=C/c1cccs1 | -20.4 |
| COc1ccc(-c2cc(=O)oc3cc(OCC(=O)NCCCn4ccnc4)ccc23)cc1 | -65.4 |
| O=C(c1ccco1)N1CCN(c2ccc(N3CCCCC3)nn2)CC1 | -44.8 |
| Cc1ccc(S(=O)(=O)NCC(=O)N(c2ccccc2)C(C(=O)NCc2ccccc2)c2ccco2)cc1 (stereo not shown) | -6.04 |
| Cn1c(SCC(=O)NCc2ccc3c(c2)OCO3)nnc1-c1cccs1 | -17.1 |
| Cc1cc(Cl)ccc1OCCCC(=O)N1CCN(C(=O)c2ccco2)CC1 | -74.5 |
| C=C(C)COc1ccc(-c2[nH]ncc2Oc2ccc(OC)cc2)c(O)c1 | -14.9 |
| CCN1C(=O)C(=Cc2ccc(C)s2)C(=O)N(CC)C1=S | 5.09 |
| COc1ccccc1C(=O)NCC(=O)NC(C)CCc1ccccc1 (stereo not shown) | 1.99 |
| CC1CCN(c2nc3ccc(C(=O)NCCCN4CCCCC4)cc3s2)CC1 | -50 |
| CC(=O)c1cccc(CN2CCN(CCC(C)C)C(CCO)C2)c1 (stereo not shown) | -29 |
| COC(C(=O)Nc1ccnn1C1CCN(Cc2cnn(C(C)C)c2)CC1)c1ccccc1 (stereo not shown) | -2.06 |
| Cn1c(SCC(=O)Nc2ccc(Br)cc2F)nnc1-c1ccco1 | -26.7 |
| Cl.ClC(CCN1CCN(Cc2ccccc2)CC1)c1ccccc1 (stereo not shown) | -20.6 |
| O=C(COC(=O)CCCN1C(=O)c2ccccc2C1=O)Nc1ncc(Cl)cc1Cl | -9.74 |
| O=C(NCc1ccc2c(c1)OCO2)C1CCCN1C(=O)Nc1cccc(Cl)c1 (stereo not shown) | -25.4 |
| COC(=O)c1ccc(NC(=O)C2CCCN2S(=O)(=O)c2ccc(OC)cc2)cc1 (stereo not shown) | -16.8 |
| O=C(c1ccc2c(c1)OCO2)C1CCCN(Cc2cccn2-c2cccnc2)C1 (stereo not shown) | -58.3 |
| O=C(Nc1ccc(Cl)cc1)N(Cc1cccs1)Cc1cccs1 | 0.899 |
| O=C(NCC1CCCO1)c1ccc2c(=O)n(CC3CCCO3)c(=S)[nH]c2c1 (stereo not shown) | 6.52 |
| O=C(CCN1C(=O)/C(=C/c2ccccc2F)SC1=S)NCCc1ccc(O)cc1 | 14.1 |

Source: article PMC4336329 (PLoS ONE, 2015)
